Reference: PMC4336329 (PLoS ONE, 2015)
Out of some 310,000 compounds screened, about 2,200 (0.71%) showed an effect of 50% or more. Effects have a minus sign here. Only a selection was taken, and strong results are over-represented in it overall.

These compounds were tested against human ether-à-go-go-related gene (hERG) potassium channel (human, UniProt Q12809) (assay: primary screen, population patch clamp on CHO cells stably expressing hERG; higher = less effect of the substance).
human ether-à-go-go-related gene (hERG) potassium channel, sequence (Q12809 whole entry, looked up): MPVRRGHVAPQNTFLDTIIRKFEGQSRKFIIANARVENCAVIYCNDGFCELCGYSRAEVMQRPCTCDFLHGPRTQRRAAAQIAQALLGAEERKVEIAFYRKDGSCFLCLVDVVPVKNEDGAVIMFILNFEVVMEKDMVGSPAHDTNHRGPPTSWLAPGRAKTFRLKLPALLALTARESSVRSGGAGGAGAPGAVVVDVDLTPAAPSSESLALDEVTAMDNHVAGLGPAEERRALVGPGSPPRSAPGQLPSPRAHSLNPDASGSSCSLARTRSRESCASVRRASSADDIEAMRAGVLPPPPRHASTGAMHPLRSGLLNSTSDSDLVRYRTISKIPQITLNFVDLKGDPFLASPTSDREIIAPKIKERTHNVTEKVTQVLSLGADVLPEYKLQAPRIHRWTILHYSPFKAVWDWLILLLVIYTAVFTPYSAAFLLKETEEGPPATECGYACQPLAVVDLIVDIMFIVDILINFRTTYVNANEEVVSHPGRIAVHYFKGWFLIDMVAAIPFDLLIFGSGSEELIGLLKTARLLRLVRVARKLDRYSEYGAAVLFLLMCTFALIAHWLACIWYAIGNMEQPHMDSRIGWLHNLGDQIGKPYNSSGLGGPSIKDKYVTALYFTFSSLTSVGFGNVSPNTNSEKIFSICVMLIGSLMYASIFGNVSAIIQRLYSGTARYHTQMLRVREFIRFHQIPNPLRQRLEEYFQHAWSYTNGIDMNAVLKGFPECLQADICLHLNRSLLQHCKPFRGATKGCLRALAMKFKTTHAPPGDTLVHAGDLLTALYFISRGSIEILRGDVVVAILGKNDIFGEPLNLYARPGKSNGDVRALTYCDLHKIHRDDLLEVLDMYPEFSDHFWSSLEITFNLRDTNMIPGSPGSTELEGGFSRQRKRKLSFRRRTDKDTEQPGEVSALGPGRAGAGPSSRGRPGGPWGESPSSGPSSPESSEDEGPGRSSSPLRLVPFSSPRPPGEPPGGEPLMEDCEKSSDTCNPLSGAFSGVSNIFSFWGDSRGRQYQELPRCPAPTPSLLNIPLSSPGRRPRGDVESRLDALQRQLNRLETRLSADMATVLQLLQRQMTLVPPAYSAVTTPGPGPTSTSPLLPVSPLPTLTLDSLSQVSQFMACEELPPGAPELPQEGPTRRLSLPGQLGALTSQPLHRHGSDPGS

SMILES | hERG current change (%, negative = inhibition) at 1uM
CN(c1ccc(C(=O)NCCSCc2ccc(Cl)cc2)cc1)S(=O)(=O)c1ccccc1 | 14.1%
CC(C)OCC(O)CN1CCC(Cc2ccccc2)CC1.Cl (centres unmarked) | -2.15%
COc1ccc(-c2csc(N3C(=O)C4C5c6ccccc6C(c6ccccc65)C4C3=O)n2)cc1 (centres unmarked) | 11.9%
O=C(NC(CC(=O)N1CCN(c2ccccc2)CC1)c1ccccc1)c1ccccc1Cl (centres unmarked) | -19.6%
CC(NS(=O)(=O)c1cccc(S(=O)(=O)c2ccccc2)c1)C(=O)O (centres unmarked) | 7.71%
COc1ccc(C(Nc2cc(C)ccn2)c2ccc3ccc(C)nc3c2O)cc1 (centres unmarked) | 4.46%
CCOC(=O)C1=CC[C@H]2c3c(c4ccccc4n3C)C[C@H]1N2C | 15.5%
O=C(c1ccc2c(c1)OCO2)C1CCCN(Cc2cc(F)ccc2-n2cccn2)C1 (centres unmarked) | -78.2%
CCN(CC(=O)Nc1c(F)cccc1F)C(=O)c1ccc(C#N)cc1 | 8.99%
c1ccc(-c2nnc3sc(-c4cc5ccccc5o4)nn23)cc1 | 14.4%
O=C1CCN(CCc2ccccc2)CCN1[C@H](CSc1ccc(Br)cc1)c1ccccc1 | -18.8%
NS(=O)(=O)c1ccc(NC(=O)CSc2nc(Nc3ccccc3)nc(N3CCOCC3)n2)cc1 | 24.9%
Cc1ccc(C(=O)NC2CCN(C(=O)Nc3ccc(F)cc3)CC2)cc1 | 8.68%
CC(C)(C)c1ccc(COn2ccnc2)cc1 | 21%
CCOc1ccc(CN2CCN(Cc3cnc(N4CCOCC4)s3)CC2CCO)cc1 (centres unmarked) | -19.2%
Cc1nc(NCc2ccco2)c2c3c(sc2n1)CCC3 | 2.14%
O=C(NC1CCCCC1)c1ccccc1NC(=O)C1CC(=O)N(c2ccccc2)C1 (centres unmarked) | -64.3%
CCOc1ccc(NC(=O)COc2ccc(C(=O)NCCc3ccccc3)cc2)cc1 | 3.64%
Cc1cc(-c2ccco2)n(CC(=O)NCCCc2ccccc2)n1 | 14.3%
CCc1ccc(NC(=O)C(=O)NCCN2CCN(Cc3ccc([N+](=O)[O-])cc3)CC2)cc1 | -67.4%
O=C(O)c1ccc2c(c1)OCCOCCOCCOCCOCCO2 | -12.4%
COc1ccc2nc(C)cc(N3CCC(C(N)=O)CC3)c2c1 | -2.62%
Cc1ccc(CN2C3CCCC2CC(NC(=O)Nc2cccc(F)c2)C3)cc1 (centres unmarked) | -85.2%
O=C(COC(=O)CCc1ccccc1)NCc1ccccc1 | 12.3%
O=C(CSc1nnc(-c2cccnc2)n1CCN1CCCCC1)Nc1cccc(Cl)c1 | -80.3%

SMILES | hERG current change (%, negative = inhibition) at 1uM
Cc1ccc2[nH]c3c(=O)n(CCN4CCOCC4)cnc3c2c1 | 6.2%
Cc1[nH]c2ccccc2c1C(=O)CN1CCCC1 | 7.66%
Cc1ccc(C(=O)N/C(=C\c2ccccc2)C(=O)NCc2cccnc2)cc1 | -41.8%
Cc1onc(-c2ccccc2Cl)c1C(=O)N1CCN(c2ccccc2)CC1 | 1.1%
O=C(CN1CCN(c2cccc(Cl)c2)CC1)Nc1ccc([N+](=O)[O-])cc1C(=O)Nc1ccccc1F | 11.4%
CCc1nnc(NC(=O)c2cc(S(=O)(=O)N3CCCCC3)ccc2C)s1 | 1.93%
CN(C(=O)c1ccc(OC2CCN(S(=O)(=O)N(C)C)CC2)cc1)C1CCCCC1 | -1.59%
CCNc1nc(NCC)nc(N/N=C/c2ccc(Br)cc2)n1 | 8.67%
Cc1ccccc1OCC(=O)Nc1ccccc1N1CCC(C)CC1 | 18.9%
O=[N+]([O-])c1cc(C(F)(F)F)ccc1NC1CCN(Cc2ccccc2)CC1 | 3.28%
Cn1c(CN2CCCCC2)nc2cc([N+](=O)[O-])ccc21 | -2.57%
COc1ccc(Cl)cc1Nc1nc(-c2sc(NC(=O)CC(C)C)nc2C)cs1 | 11.1%
CCOc1ccc(CN2CCC(Cc3ccccc3)CC2)cc1 | -76.8%
Cc1ccc(S(=O)(=O)N2CCCCC2)cc1NC(=O)CN1CC=C(c2ccccc2)CC1 | -0.529%
CC(C)N(CC#CC(O)(c1ccccc1)c1ccccc1)C(C)C | -38.1%
Cc1nn(-c2ccccc2)c(Cl)c1/C=N/O | 4.67%
O=S(=O)(c1ccc(Cl)cc1)N1CCC2(CC1)OCCO2 | 2.73%
N=c1c(S(=O)(=O)c2ccccc2)cc2c(=O)n3ccccc3nc2n1CC1CCCO1 (centres unmarked) | -17%
COc1ccc(Nc2nc(N)nc(CN3CCC(C)CC3)n2)cc1 | -50.7%
CCCNc1c(NS(=O)(=O)c2ccc(C)c(C)c2)c(=O)oc2ccccc12 | -6.38%
O=c1cc(-c2ccccc2F)oc2ccccc12 | 2.56%
COc1ccc(-c2cc(C(F)(F)F)n3nc(C(=O)N4CCCCC4)cc3n2)cc1 | 4.13%
O=C(c1ccc2nsnc2c1)N1CCN(c2ccc([N+](=O)[O-])cc2)CC1 | -57.4%
O=C1C2CCCN2C(=O)N1CCCN1CCN(c2ccc([N+](=O)[O-])cc2)CC1 (centres unmarked) | -63.3%
CCN(CC)CCN(C(=O)c1ccc2c(c1)OCCO2)c1nc2cc3c(cc2s1)OCO3.Cl | -18.3%
